From PubChem BioAssay (NCI)
Compounds without any hit were thinned out: in the full panel of roughly 83,000, 20% have a hit.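 Cell lines were cultured in 96-well plates, exposed to a single compound concentration, and assessed for percent growth 48 hours later.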 Values without a mark were called inactive. Active and inactive are the calls of the source. The calls were made as follows: active = growth percent below 10; inactive = the rest.

Tests used:
Assay in all cases: NCI-60 one-dose screen, 48 h (100 = growth as untreated, 0 = no growth, -100 = all killed)
EKVX NSCLC = conditions: 10 µM unless noted
SN12C renal = conditions: 10 µM unless noted
UO-31 renal = conditions: 10 µM unless noted
TK-10 renal = conditions: 10 µM unless noted
ACHN renal = conditions: 10 µM unless noted
CAKI-1 renal = conditions: 10 µM unless noted
A498 renal = conditions: 10 µM
HL-60(TB) leukemia = conditions: 10 µM unless noted
CCRF-CEM leukemia = conditions: 10 µM unless noted
MOLT-4 leukemia = conditions: 10 µM unless noted
SR leukemia = conditions: 10 µM unless noted
RPMI-8226 leukemia = conditions: 10 µM unless noted
OVCAR-8 ovarian = conditions: 10 µM unless noted
OVCAR-5 ovarian = conditions: 10 µM unless noted
OVCAR-4 ovarian = conditions: 10 µM unless noted
SK-OV-3 ovarian = conditions: 10 µM unless noted
IGROV1 ovarian = conditions: 10 µM unless noted
OVCAR-3 ovarian = conditions: 10 µM unless noted
HS 578T breast = conditions: 10 µM unless noted
SK-MEL-2 melanoma = conditions: 10 µM unless noted

Row | SMILES | growth (EKVX NSCLC) | growth (SN12C renal) | growth (UO-31 renal) | growth (TK-10 renal) | growth (ACHN renal) | growth (CAKI-1 renal) | growth (A498 renal) | growth (HL-60(TB) leukemia) | growth (CCRF-CEM leukemia) | growth (MOLT-4 leukemia) | growth (SR leukemia) | growth (RPMI-8226 leukemia) | growth (OVCAR-8 ovarian) | growth (OVCAR-5 ovarian) | growth (OVCAR-4 ovarian) | growth (SK-OV-3 ovarian) | growth (IGROV1 ovarian) | growth (OVCAR-3 ovarian) | growth (HS 578T breast) | growth (SK-MEL-2 melanoma) [%]
1 | C[C@]12CC[C@H]3[C@@H](CC4SC(N)=NC45C/C(=N/NC(N)=O)CC[C@]35C)[C@@H]1CCC2=O (stereo not given in full) | -4.54% (active) | 18.1% | 85.8% | 49.2% | 32.4% | 63% | 91.6% | 42.8% | -5.86% (active) | 13.4% | -21.8% (active) | -6.28% (active) | -2.26% (active) | 72.9% | -19.1% (active) | 101% | 2.9% (active) | -32.3% (active) | 36.4% | 
2 | COC(=O)[C@@]1(O)C[C@H]2O[C@]1(C)n1c3ccccc3c3c4c(c5c6ccccc6n2c5c31)C(=O)NC4 | -30.9% (active) | -47.2% (active) | -57.9% (active) | -86.3% (active) | -27.3% (active) | -97.5% (active) | -96.6% (active) | -44.5% (active) | 0.604% (active) | -31% (active) | -18.3% (active) | -39.6% (active) | -43.6% (active) | -11.6% (active) | -51% (active) | -33.8% (active) | -30.4% (active) | -19.2% (active) |  | 
3 | CC(=O)OCC1O[C@@H]([S-])C(OC(C)=O)[C@H](OC(C)=O)[C@@H]1OC(C)=O.[Au+].c1ccc(CN2[CH-]N(Cc3ccccc3)C(c3ccccc3)=C2c2ccccc2)cc1 |  | 23.6% | 45% | 29.6% | 30.1% |  | 42.1% |  | 7.57% (active) |  |  | -2.4% (active) | 53.2% | 93% | 60.2% | 56.9% | 14.3% | -18.5% (active) | 43.5% | 
4 | N#Cc1c(Br)n(C2OC(CO)C(O)C2O)c2ncnc(N)c12 (stereo not given) | 95.7% | 60.3% | 42.3% | 115% | 78.4% |  | -16.3% (active) | -33.7% (active) | 8.19% (active) |  |  |  | 35.2% | 95.5% | 75.3% | 78.3% | -35.1% (active) |  | 39.5% | 
5 | COc1cc(/C=C\c2cc(OC)c(OC)c(OC)c2)cc(N/C=C\C(=O)c2cc(OC)c(OC)c(OC)c2)c1OC |  | 36.9% | 22.3% | 55.1% | 28.9% |  | -12.4% (active) |  | 8.89% (active) | 28.7% | -5.44% (active) | 22.8% | 41.2% | 31.8% |  | 21.3% | 15.6% | 9.78% (active) | 1.26% (active) | 15.9
6 | Nc1ccc(OCCNS(=O)(=O)c2cccc(S(=O)(=O)F)c2)c(Cl)c1 |  | 102% | -13.3% (active) | 102% | 96.2% |  | 70.8% | 98.1% | 93.5% | 76.2% | 93.3% | 80.4% | 115% | 102% | 64.1% | 87.1% | 97.3% | 110% | 93.6% | 88.9
7 | CC1=C(O)[C@@](C)(CCCCC[C@H](C)CCCCc2ccc(O)cc2)OOC1=O | 95.4% | 88.5% | 68.8% | 129% | 97.5% | 80.6% | 119% | 84.4% |  | 86% | 50.1% | 85% | 93.4% | 103% | 100% | 106% | -11.1% (active) | 86.5% | 98.1% | 
8 | CC(=O)O[C@H]1CC[C@]2(C)[C@H]3CC[C@]4(C)[C@@H](OC(C)=O)CC[C@H]4[C@@H]3[C@@H](C)[C@]2(O)C1 |  | 101% | 88.7% | 112% | 112% |  | 105% |  | 93.1% | 87.9% | 96.1% | 100% | 115% | 108% | 110% | 117% | 116% | 127% | 110% | 99.1
9 | COC[C@@H]1C[C@@]2(C)[C@@H](CC[C@@H]3[C@@H]2CC[C@@]2(C)[C@H]3CC[C@]2(C)O)CC1=O |  | 107% | 91.1% | 85.2% | 92.6% |  | 111% | 78.6% |  | 90.4% | 83.7% | 84.5% | 95.8% | 97.9% | 101% | 98.7% | 98.9% | 106% |  | 83.2
